Data from PubChem BioAssay (NCATS).
Values joined by “and” are separate entries in the source; they are usually repeats but may differ in a detail not shown here. Identical values can stand only once. Results filed as inconclusive are left out. A call without a number means that no potency is given here. Active and inactive are the calls of the source. Calls follow the shape of the dose curve; as a rule, active = well fitted curve in the direction sought with a large enough effect; inconclusive = small, poorly fitted or top-dose-only effect, or another doubt; inactive = no such curve, though single readings can be large; an effect the other way counts as inactive or inconclusive.

Key:
[1] = target: Cellular tumor antigen p53 (Homo sapiens) (UniProt P04637); experiment: Primary qHTS for small molecule compounds that upregulate eGFP-tagged delta133p53alpha (in N-terminal) cells. (AID 2060322); settings: NCI-H358 eGFP-delta133p53alpha fluorescence, 24 h; activation: stronger effect = higher value; also: series mostly up to about 56 µM; nearly all actives have a fitted effect of over 75% in size
Chain of Cellular tumor antigen p53 (Homo sapiens) (P04637 whole entry, looked up): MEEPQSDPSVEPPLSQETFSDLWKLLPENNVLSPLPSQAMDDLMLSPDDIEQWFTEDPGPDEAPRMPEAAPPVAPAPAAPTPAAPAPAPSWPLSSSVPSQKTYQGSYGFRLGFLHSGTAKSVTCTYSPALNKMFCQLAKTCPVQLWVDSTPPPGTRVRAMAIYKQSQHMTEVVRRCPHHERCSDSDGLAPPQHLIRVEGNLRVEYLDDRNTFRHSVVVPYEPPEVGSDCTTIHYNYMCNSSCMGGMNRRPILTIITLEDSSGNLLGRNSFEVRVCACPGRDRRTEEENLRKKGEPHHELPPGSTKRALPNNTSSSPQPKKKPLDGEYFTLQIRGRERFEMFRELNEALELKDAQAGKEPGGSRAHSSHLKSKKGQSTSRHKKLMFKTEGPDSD
Outline: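 NCI-H358 cells pre-induced 24 h with 10 ng/ml doxycycline to express N-terminal eGFP-delta133p53alpha, then dosed 24 h at 37C without doxycycline; fixed, Hoechst-stained, GFP intensity by laser scanning cytometry, normalized to DMSO (0%) and 57.5 uM 5-azacytidine (100%).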

[2] = qHTS for Inhibitors of the Aldehyde Dehydrogenase Family (ALDH1A2, ALDH1A3, ALDH2, ALDH3A1) (AID 2061307); also: nearly all actives have a fitted effect of over 50% in size; as to potency: test system not described further here; potency is read from the fitted curve at half-maximal effect
[3] = target: Aldehyde dehydrogenase, mitochondrial (Homo sapiens) (UniProt P05091); experiment: qHTS for Inhibitors of the Aldehyde Dehydrogenase Family (ALDH2) Primary screen (AID 2061308); also: nearly all actives have a fitted effect of over 55% in size
[4] = target: Retinal dehydrogenase 2 (Homo sapiens) (UniProt O94788); experiment: qHTS for Inhibitors of the Aldehyde Dehydrogenase Family (ALDH1A2) Confirmation screens (AID 2061314); also: nearly all actives have a fitted effect of over 65% in size; also: potency is read from the fitted curve at half-maximal effect
[5] = target: Aldehyde dehydrogenase 1A1 (Homo sapiens) (UniProt P00352); experiment: qHTS for Inhibitors of the Aldehyde Dehydrogenase Family (ALDH1A1) Confirmatory screens (AID 2061316); also: nearly all actives have a fitted effect of over 65% in size
[6] = target: Retinaldehyde dehydrogenase 3 (Homo sapiens) (UniProt P47895); experiment: qHTS for Inhibitors of the Aldehyde Dehydrogenase Family (ALDH1A3) Confirmatory screens (AID 2061311); also: potency is read from the fitted curve at half-maximal effect; nearly all actives have a fitted effect of over 60% in size
[7] = target: Retinaldehyde dehydrogenase 3 (Homo sapiens) (UniProt P47895); experiment: qHTS for Inhibitors of the Aldehyde Dehydrogenase Family (ALDH1A3) Primary screen (AID 2061315); also: potency is read from the fitted curve at half-maximal effect
[8] = target: Retinaldehyde dehydrogenase 3 (Homo sapiens) (UniProt P47895); experiment: qHTS for Inhibitors of the Aldehyde Dehydrogenase Family (ALDH1A3) Validation screen (AID 2061312); also: nearly all actives have a fitted effect of over 45% in size
[9] = BET inhibitor-based combinations targeting novel dependencies in MECOM-rearranged (r) AML: SET-2 cell line (AID 2202231); settings: SET-2 AML cells viability, CellTiter-Glo luminescence, 48 h; viability: stronger effect = lower value, series mostly up to about 46 µM; also: nearly all actives have a fitted effect of over 35% in size
Outline: (§1)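 Cells were plated at 500 per well and exposed to an 11-point dose series of each drug for 48 hr. Viability was measured by CellTiter-Glo luminescence, normalized to DMSO and empty-well controls, and summarized as AUC and per-cell-line Z-AUC.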

[10] = BET inhibitor-based combinations targeting novel dependencies in MECOM-rearranged (r) AML: OCI-AML3 cell line (AID 2202232); settings: Potency: OCI-AML3 viability; also: nearly all actives have a fitted effect of over 35% in size; also: potency is read from the fitted curve at half-maximal effect
Outline: as §1

[11] = BET inhibitor-based combinations targeting novel dependencies in MECOM-rearranged (r) AML: MV-4-11 cell line (AID 2202233); also: nearly all actives have a fitted effect of over 45% in size; also: potency is read from the fitted curve at half-maximal effect
Outline: (§2)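 Activity is given as area under the curve and as Z-AUC, mean-centred within each cell line. It comes from 11-point dose curves normalized to DMSO and empty wells. CellTiter-Glo luminescence was read after 48 hr drug exposure of 500 cells/well.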

[12] = BET inhibitor-based combinations targeting novel dependencies in MECOM-rearranged (r) AML: HNT-34 cell line (AID 2202234); also: nearly all actives have a fitted effect of over 35% in size
Outline: as §2

[13] = BET inhibitor-based combinations targeting novel dependencies in MECOM-rearranged (r) AML: AML-191 cell line (AID 2202236; also: nearly all actives have a fitted effect of over 35% in size)
Outline: as §1

[14] = BET inhibitor-based combinations targeting novel dependencies in MECOM-rearranged (r) AML: UCSD-AML1 cell line (AID 2202235); also: series mostly up to about 46 µM; nearly all actives have a fitted effect of over 40% in size
Outline: as §2

SMILES: COC(=O)C1=COC(OC2OC(CO)C(O)C(O)C2O)C2C(COC(=O)/C=C/c3ccc(O)c(O)c3)C(O)C(O)C12 (stereo not given)
- activation [1]: -6.25% (inactive)
- Potency [2]: inactive
- Potency [3]: inactive
- Potency [4]: inactive
- Potency [5]: inactive

SMILES: COc1c(C(C)C)c(O)c(O)c2c1C(OC)[C@H]1OC(=O)[C@@]23CCCC(C)(C)[C@H]13 (stereo not given in full)
- activation [1]: -1.79% (inactive)
- Potency [2]: inactive
- Potency [6]: 6.97 µM (active)
- Potency [4]: 15.6 µM (active)
- Potency [7]: 2.82 µM (active)

SMILES: CC[C@@H](Nc1c(Nc2cccc(C(=O)N(C)C)c2O)c(=O)c1=O)c1cc(C(C)C)co1
- activation [1]: -2.39% (inactive)
- Potency [2]: 5.62 µM (active) and 7.08 µM (active)
- Potency [3]: inactive
- Potency [8]: inactive
- Potency [4]: inactive
- Potency [5]: inactive

SMILES: O=C(/C=C/c1ccc(O)c(O)c1)O[C@@H]1[C@@H](O)[C@H](OC2CCCCC2O)O[C@H](CO)[C@H]1O (stereo not given in full)
- activation [1]: 2.29% (inactive)
- Potency [2]: inactive
- Potency [6]: 5.51 µM (active)
- Potency [4]: inactive
- Potency [7]: 3.98 µM (active)

SMILES: COc1c2c(c(C)c3c1C(=O)OC3)OC1(C)CC(O)C34OC(OC)(CC(O)C3(C)C1C2)OC4(C)C (stereo not given)
- activation [1]: -9.92% (inactive)
- Potency [2]: inactive
- Potency [3]: inactive
- Potency [7]: inactive

SMILES: O=S(=O)(O)c1ccc2cc(N=Nc3cc(S(=O)(=O)O)c4cccnc4c3O)ccc2c1
- activation [1]: -29.8% (inactive) and -2.86% (inactive)
- Potency [2]: inactive
- Potency [8]: inactive
- Potency [4]: inactive
- Potency [7]: inactive
- viability [9]: 95.4% (inactive)
- Potency [10]: inactive
- Potency [11]: inactive
- Potency [12]: inactive
- Potency [13]: inactive

SMILES: S=C(NCc1ccc2c(c1)OCO2)N1CCN(c2ncnc3c2oc2ccccc23)CC1
- activation [1]: 8.81% (inactive) and -14.3% (inactive)
- Potency [2]: 1.58 µM (active)
- Potency [3]: inactive
- Potency [8]: inactive
- Potency [4]: 11.3 µM (active)
- Potency [7]: inactive
- Potency [5]: inactive
- Potency [10]: 2.95 µM (active)
- Potency [11]: 16.6 µM (active)
- Potency [14]: inactive
